Measured values reported in PubChem BioAssay (Tox21).
“And” between values parts separate entries of the source, which are not always exact repeats. Equal entries are not always repeated. Results filed as inconclusive are left out. Where a call stands in place of a potency, no number is given. A structure can be active in one record and inactive in another. The source made the active and inactive calls. Calls come from the whole dose curve; as a rule, active = well fitted curve in the direction sought with a large enough effect in the repeat runs; inconclusive = weak or mixed curves; inactive = no such curve, though single readings can be large; an effect the other way counts as inactive or inconclusive.

Experiments:
[1] = A CellTox Green Cytotoxicity Assay to monitor cytotoxicity in HEK293 cells - 32 hour (AID 1224881); conditions: CellTox Green fluorescence; series mostly up to 76.8 µM; note: nearly all actives have a fitted effect of over 40% in size; note: potency is the fitted concentration of half-maximal effect
Method in brief: (§1)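 Nonlytic real-time cytotoxicity: HEK293 + CellTox Green reagent plated, 5 h preincubation, pintool compound addition (23 nL in DMSO), 37 C for 40 h, fluorescence measured at successive time points.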

[2] = A CellTox Green Cytotoxicity Assay to monitor cytotoxicity in HepG2 cells - 0 hour (AID 1224882); conditions: CellTox Green fluorescence; series mostly up to 76.8 µM; note: nearly all actives have a fitted effect of over 35% in size
Method in brief: (§2)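 Read-out is fluorescence of a cyanine dye excluded from live cells that stains DNA of dead HepG2 cells, with signal proportional to cytotoxicity. Plates were read at 0, 8, 16, 24, 32 and 40 h after compound addition.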

[3] = A CellTox Green Cytotoxicity Assay to monitor cytotoxicity in HepG2 cells - 32 hour (AID 1224883); conditions: CellTox Green fluorescence; series mostly up to 76.8 µM; note: nearly all actives have a fitted effect of over 50% in size; note: potency is the fitted concentration of half-maximal effect
Method in brief: as §2

[4] = A CellTox Green Cytotoxicity Assay to monitor cytotoxicity in HEK293 cells - 8 hour (AID 1224884); conditions: CellTox Green fluorescence; series mostly up to 76.8 µM; note: nearly all actives have a fitted effect of over 35% in size; note: potency is the fitted concentration of half-maximal effect
Method in brief: as §1

[5] = qHTS RealTime-Glo MT Cell Viability Assay in HepG2 cells - 16 hour (AID 1224885); conditions: RealTime-Glo luminescence; series mostly up to 76.8 µM; note: nearly all actives have a fitted effect of over 50% in size; note: potency is the fitted concentration of half-maximal effect
Method in brief: (§3)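 Compound treatment began 5 h after plating HepG2 cells (600/well) with NanoLuc luciferase and prosubstrate. Plates stayed at 37 C for 40 h; luminescence was captured at six time points, 0 h through 40 h.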

[6] = qHTS RealTime-Glo MT Cell Viability Assay in HEK293 cells - 24 hour (AID 1224886); conditions: RealTime-Glo luminescence; series mostly up to 76.8 µM; note: nearly all actives have a fitted effect of over 50% in size; note: potency is the fitted concentration of half-maximal effect
Method in brief: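 Quantitative high-throughput screen of the Tox21 10K library in HEK293: cells and RealTime-Glo reagents plated together, compound added at 5 h, luminescence monitored through 40 h at 37 C.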

[7] = qHTS RealTime-Glo MT Cell Viability Assay in HEK293 cells - 8 hour (AID 1224887); conditions: RealTime-Glo luminescence; series mostly up to 76.8 µM; note: nearly all actives have a fitted effect of over 50% in size; note: potency is the fitted concentration of half-maximal effect
Method in brief: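 Cells were seeded together with NanoLuc luciferase and a prosubstrate that viable cells reduce to a luciferase substrate. After a 5 h incubation at 37 C/5% CO2, compounds were added and luminescence was measured repeatedly during 40 h of treatment.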

[8] = A CellTox Green Cytotoxicity Assay to monitor cytotoxicity in HEK293 cells - 16 hour (AID 1224888); conditions: CellTox Green fluorescence; series mostly up to 76.8 µM; note: nearly all actives have a fitted effect of over 35% in size; note: potency is the fitted concentration of half-maximal effect
Method in brief: as §1

[9] = qHTS RealTime-Glo MT Cell Viability Assay in HepG2 cells - 0 hour (AID 1224889); conditions: RealTime-Glo luminescence; series mostly up to 76.8 µM; note: nearly all actives have a fitted effect of over 50% in size; note: potency is the fitted concentration of half-maximal effect
Method in brief: as §3

[10] = A CellTox Green Cytotoxicity Assay to monitor cytotoxicity in HepG2 cells - 8 hour (AID 1224890); conditions: CellTox Green fluorescence; series mostly up to 76.8 µM; note: nearly all actives have a fitted effect of over 45% in size; note: potency is the fitted concentration of half-maximal effect
Method in brief: as §2

SMILES | Potency [1] | Potency [2] | Potency [3] | Potency [4] | Potency [5] | Potency [6] | Potency [7] | Potency [8] | Potency [9] | Potency [10]
O=S(=O)(O)F | inactive | inactive | inactive | inactive | inactive | inactive | inactive | inactive | inactive | inactive
CC(C)=CCN1CC[C@@]2(C)c3cc(O)ccc3C[C@@H]1[C@@H]2C | inactive | inactive | inactive | inactive | inactive | – | inactive | inactive | inactive | –
C[C@@H]1CC2=CC(=O)CC[C@@H]2[C@H]2CC[C@@]3(C)[C@@H](CC[C@]3(C)O)[C@@H]21 | inactive | inactive | inactive | inactive | inactive | – | inactive | inactive | inactive | inactive
CCC[CH2][Sn]([CH2]CCC)([O]C(C)=O)[O]C(C)=O | 392 nM (active) | inactive | 0.221 µM (active) | inactive | 0.554 µM (active) | 0.0879 µM (active) | – | 4400 nM (active) | inactive | inactive
N#CCCl | inactive | inactive | inactive | inactive | inactive | – | inactive | inactive | inactive | inactive
CCOP(=S)(OCC)Oc1cc(C)nc(N(CC)CC)n1 | inactive | inactive | inactive | inactive | inactive | inactive | inactive | inactive | inactive | inactive
C#CCC1=C(C)C(OC(=O)C2C(C=C(C)C)C2(C)C)CC1=O (stereo not drawn) | inactive | inactive | inactive | inactive | inactive | – | – | inactive | inactive | inactive
Cc1ccc([N+](=O)[O-])[c]2c1[O][Hg]2 | 674 nM (active) | inactive | 2.13 µM (active) | inactive | 2.39 µM (active) | 3.38 µM (active) | 3790 nM (active) | – | inactive | 3.79 µM (active)
Nc1nc(N)nc(Cl)n1 | inactive | inactive | inactive | inactive | inactive | inactive | inactive | inactive | inactive | inactive
NC1CCC(CC2CCC(N)CC2)CC1 (stereo not drawn) | inactive | inactive | inactive | inactive | inactive | – | inactive | inactive | inactive | inactive
CCCCn1cc[n+](C)c1.[Cl][Fe-]([Cl])([Cl])[Cl] | inactive | inactive | inactive | inactive | inactive | inactive | inactive | inactive | inactive | inactive
CCC1COC(Cn2cncn2)(c2ccc(Cl)cc2Cl)O1 (stereo not drawn) | inactive | inactive | inactive | inactive | inactive | – | inactive | inactive | inactive | inactive
CN | inactive | inactive | inactive | inactive | inactive | inactive | inactive | inactive | inactive | inactive
COC(=O)c1cc(Oc2ccc(Cl)cc2Cl)ccc1[N+](=O)[O-] | inactive | inactive | inactive | inactive | inactive | – | – | inactive | inactive | inactive
Cc1ccc2cc3c(ccc4ccccc43)c3c2c1CC3 | inactive | inactive | 6.93 µM (active) | inactive | inactive | inactive | inactive | – | inactive | –
CCCCCCCCCCCCCCn1cc[n+](C)c1 | 34.7 µM (active) and 38.5 µM (active) and inactive | inactive | 21.9 µM (active) and 24.3 µM (active) and inactive | 55 µM (active) and 54.4 µM (active) and inactive | 39 µM (active) and 54.4 µM (active) and inactive | 7.78 µM (active) and 8.62 µM (active) | – | – | inactive | 39 µM (active) and 48.5 µM (active) and inactive

SMILES | Potency [1] | Potency [2] | Potency [3] | Potency [4] | Potency [5] | Potency [6] | Potency [7] | Potency [8] | Potency [9] | Potency [10]
COP(=S)(OC)Oc1nc(Cl)c(Cl)cc1Cl | inactive | inactive | inactive | inactive | inactive | inactive | – | inactive | inactive | inactive
CO/N=C(\C(=O)OC)c1ccccc1CO/N=C(\C)c1cccc(C(F)(F)F)c1 | inactive | inactive | inactive | inactive | inactive | – | – | inactive | inactive | inactive
O.O.O.O.O.O.O.O=S(=O)([O-])[O-].[Co+2] | inactive | inactive | inactive | inactive | inactive | inactive | inactive | inactive | – | inactive
[Cl][Hg][c]1ccccc1 | 2190 nM (active) | inactive | 2.45 µM (active) | inactive | 2.75 µM (active) | 1.23 µM (active) | 1950 nM (active) | inactive | – | 3.09 µM (active)
Oc1cccc(Cl)c1Cl | inactive | inactive | inactive | inactive | inactive | – | inactive | inactive | inactive | inactive
CC#C[C@]1(O)CC[C@H]2[C@@H]3C[C@H](C)C4=CC(=O)CC[C@]4(C)[C@H]3CC[C@@]21C | inactive | inactive | inactive | inactive | inactive | – | inactive | inactive | 2680 nM (active) | inactive
CC(C)(C)c1ccc(OP(=O)(Oc2ccccc2)Oc2ccccc2)cc1 | inactive | inactive | inactive | inactive | inactive | – | – | inactive | inactive | inactive
CNC(C)(C)Cc1ccccc1 | inactive | inactive | inactive | inactive | inactive | inactive | inactive | inactive | inactive | inactive
COC(=O)N(OC)c1ccccc1COc1ccn(-c2ccc(Cl)cc2)n1 | inactive | inactive | inactive | inactive | inactive | – | – | inactive | inactive | inactive
CCC(C)c1cccc(C(C)CC)c1O (stereo not drawn) | 30900 nM (active) | inactive | 19.5 µM (active) | inactive | inactive | inactive | inactive | – | inactive | 19.5 µM (active)
CN1[C@@H]2CC[C@H]1CC(O)C2 (stereo partly drawn) | inactive | inactive | inactive | inactive | inactive | inactive | inactive | inactive | inactive | inactive
S=C=Nc1ccccc1 | inactive | inactive | inactive | inactive | inactive | inactive | inactive | inactive | inactive | inactive
CCCCc1ccccc1 | inactive | inactive | inactive | inactive | inactive | inactive | inactive | inactive | inactive | inactive
COC(=O)c1ccccc1S(=O)(=O)NC(=O)Nc1nc(C)nc(OC)n1 | inactive | inactive | inactive | – | inactive | inactive | inactive | inactive | inactive | inactive
NC(=O)C(Cl)Cl | inactive | inactive | inactive | – | inactive | inactive | inactive | inactive | inactive | inactive
O=S1OCC2C(CO1)C1(Cl)C(Cl)=C(Cl)C2(Cl)C1(Cl)Cl (stereo not drawn) | 49 µM (active) and 54.9 µM (active) | inactive | 54.9 µM (active) | – | 48.9 µM (active) | 21.9 µM (active) and 38.9 µM (active) | 43600 nM (active) | – | inactive | 54.9 µM (active)
